This is an account of results in the supplement of paper PMC9177965.

Values joined by “and” are separate entries in the source; they are usually repeats but may differ in a detail not shown here. Equal entries are not always repeated.

This assay has as its system HT29 RNF43 G659fs (RNF43 659mut, CRISPR-edited). The assay can be described thus: cell viability activity relative to DMSO (negative = inhibition); higher = more viable cells (less growth inhibition). The settings on record: 5 µM; 96 h. As for the experimental part:
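Broad Repurposing Library primary screen at a single dose of 5 uM. HT29 sg-Ctrl and HT29 RNF43 G659fs CRISPR-edited isogenic cells were seeded at 2500 cells/well in 384-well plates in duplicate and treated for 96 h. Viability was read by CellTiter-Glo and reported as % activity relative to DMSO, with MG132 as the positive control (negative = growth inhibition).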
With `C#CCC(Cc1cnc2nc(N)nc(N)c2n1)c1ccc(C(=O)N[C@@H](CCC(=O)O)C(=O)O)cc1` (some centres not stated), the cell viability activity was -68.9%.
For `Cc1ccc(C(=O)Nc2cccc(C(F)(F)F)c2)cc1Nc1nc(-c2cccnc2)nc2c1cnn2C`, the cell viability activity is -36.8%.
With `CC(C)N(C[C@H]1O[C@@H](n2cnc3c(N)ncnc32)[C@H](O)[C@@H]1O)[C@H]1C[C@@H](CCc2nc3cc(C(C)(C)C)ccc3[nH]2)C1` the figure was -24.1%; with `CN[C@H]1CN(c2ccc3c(=O)c(C(=O)O)cn(-c4nccs4)c3n2)C[C@@H]1OC`, -60.3%.
For `C=C1C(=O)O[C@H]2[C@H]1CC/C(C)=C/CC[C@@]1(C)O[C@@H]21`, the cell viability activity was -28.1%.
With `NC1(c2ccc(-c3nc4ccn5c(=O)[nH]nc5c4cc3-c3ccccc3)cc2)CCC1` the figure was -42.7%; with `CN(C)CCCCC(=O)Nc1ccc(NC(=S)NC(=O)c2ccc(C(C)(C)C)cc2)cc1`, -85.9%.
Take `CC1(COc2ccc3c(c2)ncn3-c2ccc3cccc(N4CCC(N)CC4)c3n2)COC1`: the cell viability activity is -98.3%.
For `Cc1nc(=O)c2cc(CN(C)c3ccc(C(=O)N[C@@H](CCC(=O)O)C(=O)O)s3)ccc2[nH]1`, the cell viability activity is -60.2%.
For `Nc1nccc2c1ncn2C1C=C(CO)C(O)C1O` (configuration not stated), the cell viability activity is -38.4%.
In the case of `O=C(/C=C/c1ccc(CN(CCO)CCc2c[nH]c3ccccc23)cc1)NO` it was -95.4%.
In the case of `O=C(NC1CCNCC1)c1n[nH]cc1NC(=O)c1c(Cl)cccc1Cl`, the cell viability activity is -82.8%.
Consider `N#Cc1ccncn1`, for which the cell viability activity was -26.7%.
With `COC(=O)N[C@@H](C)CNc1nccc(-c2cn(C(C)C)nc2-c2cc(Cl)cc(NS(C)(=O)=O)c2F)n1` the figure was -69.5%.
Regarding `C[C@H]1[C@@H](O)O[C@@H]2O[C@@]3(C)CC[C@H]4[C@H](C)CC[C@@H]1[C@@]24OO3`, the cell viability activity is -30.9%.
In the case of `Nc1ccc(-c2cccc3c(=O)cc(N4CCOCC4)oc23)cc1` it was -64.9%; in that of `CO[C@H]1/C=C\C=C(/C)C(=O)NC2=CC(=O)C(NCCN(C)C)=C(C[C@@H](C)C[C@H](OC)[C@H](O)[C@@H](C)/C=C(\C)[C@@H]1OC(N)=O)C2=O`, -93.9% and -91.4%; in that of `CCCCCCCCNC(C)C(O)c1ccc(SC(C)C)cc1` (configuration not stated), -87.2%.
On to `CC(C)c1cc(CNc2nc(Nc3cc(C4CC4)[nH]n3)cc(N3CCN(C)CC3)n2)on1`, for which the cell viability activity was -86.1%.
With `CCN(CC)CCNC(=O)c1c(C)[nH]c(/C=C2\C(=O)Nc3ccc(F)cc32)c1C` the figure was -99.7%; with `Cc1cn([C@H]2C[C@H](N=[N+]=[N-])[C@@H](CO)O2)c(=O)[nH]c1=O`, -29%; with `CC(C)(C)c1ccc(S(=O)(=O)/C=C/C#N)cc1`, -80.4%.
In the case of `CN(C)c1ccc(C(=O)NCCCCCCC(=O)NO)cc1` it was -84.4%; in that of `CCCCCCCCCCCCCCCC[N+](C)(C)CCN(Cc1ccc(OC)cc1)c1ncccn1`, -95.1%.
With `O=C(Nc1nc2ccc(NC(=O)C34CC5CC(CC(C5)C3)C4)cc2s1)c1ccccc1` the figure was -37.7%; with `O=C(CCCCCCC(=O)Nc1cccnc1)NO`, -42.9%; with `COCCOC(=O)C1=C(C)NC(C)=C(C(=O)OC/C=C/c2ccccc2)C1c1cccc([N+](=O)[O-])c1` (configuration not stated), -57.6%.
Consider `COC[C@H](NC(=O)c1cnc(C)s1)C(=O)N[C@@H](COC)C(=O)N[C@@H](Cc1ccccc1)C(=O)[C@@]1(C)CO1`, for which the cell viability activity was -95.3%.
`CO[C@H]1C(=O)[C@]2(C)[C@@H](OC)C[C@H]3OC[C@@]3(OC(C)=O)[C@H]2[C@H](OC(=O)c2ccccc2)[C@]2(O)C[C@H](OC(=O)[C@H](O)[C@@H](NC(=O)OC(C)(C)C)c3ccccc3)C(C)=C1C2(C)C`: the cell viability activity is -45%.
With `COc1cc2ncnc(Nc3ccc(F)c(Cl)c3)c2cc1NC(=O)/C=C/CN1CCCCC1`, the cell viability activity was -93.1%.
With `O=P(O)(O)C(O)(Cn1ccnc1)P(=O)(O)O`, the cell viability activity was -39.2%.
As for `Cc1nc(N)sc1-c1ccnc(Nc2ccc(N3CCOCC3)cc2)n1`, the cell viability activity was -59.7%.
With `C#C[C@]1(O)CC[C@H]2[C@@H]3CCC4=C(CCC(=O)C4)[C@H]3CC[C@@]21C` the figure was -62.8%; with `COc1ccc(N(C)c2nc(C)nc3ccccc23)cc1`, -59.2%.
With `CC(C)c1cc(-c2n[nH]c(=O)n2-c2ccc3c(ccn3C)c2)c(O)cc1O` the figure was -87.1%; with `CC(C)=CCC/C(C)=C/CC/C(C)=C/CSc1ccccc1C(N)=O`, -26.6%.
On to `CC1=C(C(=O)OC2CCCCC2)C(c2ccc([N+](=O)[O-])cc2)C2=C(CC(C)(C)CC2=O)N1` (configuration not stated), for which the cell viability activity was -27.1%.
